The structures appear in SMILES notation. About 83,000 compounds went through this panel and 20% of them were active in at least one assay; those are over-represented in the sample as a whole.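 Plates (96-well) were seeded with cells, treated with compound at one concentration, and incubated for 48 hours before percent growth was determined.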 Unmarked numbers belong to inactive results. The source made the active and inactive calls. The calls were made as follows: active = growth percent below 10; inactive = the rest.

Assay in all cases: NCI-60 one-dose screen, 48 h (100 = growth as untreated, 0 = no growth, -100 = all killed)
What all share (conditions): 10 µM unless noted

In experiment [1] the test system is SK-MEL-2 melanoma.
Experiment [2] deals with EKVX NSCLC.
In experiment [3] the test system is SN12C renal.
Experiment [4] deals with UO-31 renal.
The subject of experiment [5] is TK-10 renal.
For experiment [6], the system named is ACHN renal.
For experiment [7], the system named is CAKI-1 renal.
Experiment [8] relates to A498 renal.
The test system of experiment [9] is CCRF-CEM leukemia.
Experiment [10] has as its system MOLT-4 leukemia.

Take `Cn1cc(-c2nnc(N)nc2-c2c[nH]c3ccc(F)cc23)c2cc(Br)ccc21`: the growth in experiment [1] is 11.8%; in experiment [2], 27.7%; in experiment [3], 38.1%; in experiment [4], 41.3%; in [5] it was 61.5%; in experiment [6], 40.6%. Also, the growth is 28% in experiment [7], 3.05% (active) in experiment [8], -4.24% (active) in experiment [9] and -21.3% (active) in experiment [10].
As to `C=C(C)[C@@H]1CC[C@]2(COP(=O)(OCC)OCC)CC[C@]3(C)[C@H](CC[C@@H]4[C@@]5(C)CC[C@H](OP(=O)(OCC)OCC)C(C)(C)[C@@H]5CC[C@]43C)[C@@H]12`, the growth in experiment [1] was 67.9%; in experiment [2], 26.6%; in [3], 33.4%; in experiment [4], 22.6%; in [5], 68.5%; in [6] it was 41.4%. For the same compound, the growth in experiment [7] is 35.2%; in experiment [8] it was 66.4%; in [9], 39.4%; in experiment [10] it was 27.8%.
Regarding `C#Cc1cc(OC)c(C(=O)Nc2ccc(F)cc2C(=O)Nc2cccc(S(=O)(=O)C(F)(F)F)c2)cn1`, the growth in [1] was 45.1%; in experiment [2], 13.9%; in experiment [3], 17.1%; in [4], -85.1% (active); in experiment [5] it was 66.6%; in experiment [6] it was -57.4% (active). The growth in [7] was -11.4% (active); in experiment [8], -18.2% (active); in [9], -23.5% (active); in experiment [10], -32.9% (active).
In the case of `Clc1ccc(CSc2nnc(-c3ccc(Cl)cc3)n2-c2ccccc2)cc1`, the growth was 85.9% in [1]; 86.6% in [2]; 82.9% in experiment [3]; 68.2% in experiment [4]; 93.3% in experiment [5]; 55.5% in [6]. Also, the growth in [7] is 62.9%; in experiment [8], 68%; in [9] it was 97.4%; in experiment [10], 92%.
With `Cc1c(C(=O)/C=C/c2ccc(Cl)cc2)nnn1-c1ccc2oc(=O)ccc2c1`, the growth in experiment [1] is 110%; in [2] it was 91.2%; in experiment [3], 92.3%; in experiment [4], 73.4%; in experiment [5], 104%; in experiment [6] it was 94.6%. Further, the growth in experiment [7] is 88.6%; in experiment [8], 103%; in [9], 92.3%; in experiment [10], 98.9%.
As for `CN(C)S(=O)(=O)c1ccc(-c2nc(C(Cl)Cl)nc3cc(-c4ccccc4)nn23)cc1`, the growth in experiment [1] was 112%; in [2] it was 80%; in experiment [3] it was 81.1%; in experiment [4], 88.8%; in experiment [5], 101%; in [6], 43.4%. Moreover, the growth in experiment [7] was 73.1%; in experiment [8] it was 106%; in [9], 77.3%; in experiment [10], 63.4%.
On to `O=C(CSc1nnc(-c2cccs2)n1-c1ccccc1)Nc1ccccc1F`, for which the growth in [1] was 95.8%; in experiment [2] it was 94.6%; in [3] it was 99.1%; in [4], 77.4%; in experiment [5], 110%; in experiment [6], 92.5%. Also, the growth is 55.6% in [7], 79.9% in experiment [8], 76.9% in experiment [9] and 72% in [10].
Turning to `C#C[C@]1(O)CC[C@H]2[C@@H]3CC=C4c5sc(Nc6ccc(C)cn6)nc5CC[C@]4(C)[C@H]3CC[C@@]21C`, the growth in [1] was -25.1% (active); in experiment [2], -21.7% (active); in [3] it was 45.9%; in experiment [4], -63.7% (active); in [5], 18.6%; in [6] it was 17.4%. Also, the growth is -74.1% (active) in experiment [7], -26.5% (active) in [8], 10.6% in [9] and -42.3% (active) in [10].
Regarding `CCC(=C(c1ccc(OCCN2CCCCCC2)cc1)c1ccc(OCCN2CCCCCC2)cc1)c1ccc(Cl)cc1`, the growth in experiment [1] was -29.9% (active); in [2], 54.5%; in experiment [3], 48.3%; in experiment [4] it was 13.6%; in [5], 114%; in [6] it was 26.2%. For the same compound, the growth in experiment [7] was 44.3%; in [8], 84.4%; in experiment [9], 3.5% (active); in [10], 4.03% (active).
On to `O=S(=O)(NCCCNc1nccc(-c2[nH]c(-c3ccccc3)nc2-c2ccc(F)c(O)c2)n1)c1ccccc1`, for which the growth in [1] was 31.6%; in [2], 102%; in [3], 107%; in experiment [4], 144%; in [5], 154%; in [6] it was 95.4%. Moreover, the growth in [7] was 105%; in experiment [8] it was 114%; in experiment [9], 47.9%; in experiment [10] it was 51.3%.
For the compound `COC(=O)c1cccc(NC2=C(Cl)C(=O)c3nc(C)ccc3C2=O)c1`, the growth in experiment [1] is 101%; in experiment [2], 54.3%; in experiment [3] it was 93.1%; in experiment [4], 48.5%; in [5], 128%; in experiment [6], 0.427% (active). Moreover, the growth is 103% in [7], 71% in experiment [8], 5.63% (active) in experiment [9] and 19.7% in experiment [10].
Turning to `Cn1cc(C2=C(c3coc4cc(Br)ccc34)C(=O)NC2=O)c2ccccc21`, the growth in experiment [1] was 96.5%; in [2], 67%; in experiment [3], 95.7%; in [4] it was 52.5%; in experiment [5], 101%; in [6], 88.2%. Also, the growth is 50.5% in experiment [7], 79.8% in [8], 62.5% in experiment [9] and 52.9% in [10].
On to `O=C(/C=C/c1ccccc1Cl)Nc1ncc(Cc2cc(Cl)ccc2Cl)s1`, for which the growth in experiment [1] is 30.4%; in experiment [2] it was 37.6%; in experiment [3] it was 34.1%; in [4], 48.2%; in experiment [5] it was 61.2%; in [6], 31.3%. The growth in [7] is 36.6%; in experiment [8], -16.6% (active); in [9], 14%; in experiment [10], 24%.
